# Experimental data reported in PubChem BioAssay (NCATS).
# “And” between values parts separate entries of the source, which are not always exact repeats. Equal entries are not always repeated. Inconclusive results are not listed. The source made the active and inactive calls. Calls follow the shape of the dose curve; as a rule, active = well fitted cell-killing curve with a large enough effect; inconclusive = small, poorly fitted or top-dose-only effect; inactive = flat fitted curve, though single readings scatter.
# Experiment: Cellular viability qHTS for adrenocortical cancer (ACC) cell line NCI-H295R (AID 1963990); also: nearly all actives have a fitted effect of over 60% in size;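 as to activity change, negative = viability loss: 0% = DMSO only wells and -100% = full killing with cytotoxic reference compound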
# Settings: CellTiter-Glo ATP luminescence, 48 h; series mostly up to 46.1 µM; activity change, negative = viability loss: at the top concentration
# Method in brief: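 Luminescent ATP read-out (CellTiter-Glo, 20 min RT) after 48 h drug exposure of NCI-H295R cells; a titration up to 46 uM final. Data normalized to doxorubicin (100% inhibition) and DMSO (0%); 4-parameter fit gives IC50, max response.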
# Potency is read from the fitted curve at half-maximal effect.
SMILES,"activity change, negative = viability loss",Potency
Nc1ccccc1,-12.4% (inactive),
Cc1cccc(C)c1NC1=NCCCS1,-13.3% (inactive),
CC(C)(O)/C=C\C(=O)[C@](C)(O)[C@H]1[C@H](O)C[C@]2(C)[C@@H]3CC=C4[C@@H](C=C(O)C(=O)C4(C)C)[C@]3(C)C(=O)C[C@@]12C,,1.26 µM (active)
O=C1c2ccccc2C(=O)c2ccccc21,-2.47% [at 20 µM] (inactive),
C[N+]1(CCF)[C@@H]2CC[C@H]1CC(OC(=O)C(O)(c1ccccc1)c1ccccc1)C2 (stereo partly specified),7.98% (inactive),
C=CCN1C[C@H](C)N([C@H](c2ccc(C(=O)N(CC)CC)cc2)c2cccc(OC)c2)C[C@H]1C,-0.737% (inactive),
O=C(N/N=C/c1ccc([N+](=O)[O-])o1)c1cc([N+](=O)[O-])cc([N+](=O)[O-])c1O,-21.8% (inactive),
CCC(OC(C)=O)C(CC(C)NC)(c1ccccc1)c1ccccc1 (stereo unspecified),,15.8 µM (active)
CCCC[N+]1(C)[C@@H]2CC(OC(=O)[C@H](CO)c3ccccc3)C[C@H]1[C@@H]1O[C@@H]12 (stereo partly specified),-2.16% (inactive),
O=C(CCCN1CCC2(CC1)C(=O)NCN2c1ccccc1)c1ccc(F)cc1,-13.7% (inactive),
C[C@@H](N)[C@@H](O)c1ccccc1,-17.2% (inactive),
CC(O)CN1CCN(CC(=O)[O-])CCN(CC(=O)[O-])CCN(CC(=O)[O-])CC1.[Gd+3] (stereo unspecified),2.64% (inactive),
CN(C)c1cc2c(cc1Sc1nc3c(N)nccc3n1CCNCC(C)(C)C)OCO2,,2.24 µM (active)
Oc1ccc(Cl)cc1Cc1ccccc1,,12.6 µM (active) and 23.1 µM (active)
CC(C)(C)c1ccc(O)cc1,-16.1% (inactive),
CN1C(=O)NC(=O)C(C)(C2=CCCCC2)C1=O (stereo unspecified),3.83% (inactive),
